# Pf growth 48h = inhibits P. falciparum growth in the first generation, 48 h | P. falciparum luciferase growth in erythrocytes, 48 h | Potency, µM (titrated, usually from 28.7 µM), actives largely listed as inhibitors | actives 5.9% (n = 310,000) | AID 504832
#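 Erythrocytes infected with P. falciparum carrying an integrated firefly luciferase reporter (2% hematocrit, 0.1% parasitemia final) were exposed to compounds in RPMI 1640 with 0.5% Albumax at 37 C, 5% CO2. Growth inhibition was scored as reduced luminescence.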
# Pf growth 96h = P. falciparum growth inhibition at 96 hours. P. falciparum luciferase reporter growth, 96 h. Potency, µM (doses to about 28.7 µM), usual class: inhibitors. actives 6.9% (n = 320,000)
#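 Erythrocytes infected with luciferase-expressing P. falciparum were dispensed at 2% hematocrit and 0.05% parasitemia (final), then incubated with compounds 96 hours at 37 C in 5% CO2. Luminescence after detection reagent addition reported growth.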
# NS1 function inh = inhibitors of influenza NS1 protein function. Potency, µM (series often up to 46.1 µM). actives 0.4% (n = 270,000). AID 2326; calls by dose curve; also: actives are rising curves; nearly all actives have a fitted effect of over 50% in size
#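 A cell-based growth assay was used: compounds that relieve NS1-induced slow growth of budding yeast raise OD600. Assay medium was yeast nitrogen base with ammonium sulphate and -URA supplement, pH 6.0, with 2% galactose.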
# Shiga inhibitor = blocks Shiga toxin action in Vero cells; Vero cells, Shiga toxin protein synthesis inhibition reporter; AID 2315; actives 9.2% (n = 290,000); inhibition, % at 38.7 µM; in the data active = inhibition mostly above about 28%, no sharp cut-off; inactive = mostly below about 43%
# CHX counter = counter-screen for Shiga toxin inhibitors: cycloheximide protein synthesis inhibition. AID 2314. max response, %. actives 12% (n = 300,000). cell reporter, cycloheximide protein synthesis inhibition counterscreen; in the data active = max response mostly above about 13%, no sharp cut-off; inactive = mostly below about 14%; also: read at 38.3 µM for the half of the compounds with a filed dose
# A number is an active result; . = inactive; ? = inconclusive; / = no result shown; + = active, no number; [ ] = remark or other dose. Compounds with a hit are over-represented: about 21% of the library has one in this group of screens. Unless noted, calls follow the shape of the dose curve; as a rule, active = well fitted inhibition curve with a large enough effect; inconclusive = small, poorly fitted or top-dose-only effect, or another doubt; inactive = no such curve, though single readings can be large or run the other way.
SMILES,Pf growth 48h,Pf growth 96h,NS1 function inh,Shiga inhibitor,CHX counter
CC(=O)c1ccc(OCc2cc(C(=O)N3CCN(c4ccccc4)CC3C)no2)cc1 (centres undefined),.,.,.,53,48
O=C1C(=O)N(CCCn2ccnc2)C(c2cccnc2)/C1=C(/O)c1ccccc1 (centres undefined),/,/,.,/,/
CCCCCCCNC(=O)C1(CC2CC(c3ccccc3)=NO2)CCN(C(=O)OC(C)(C)C)CC1 (centres undefined),2.94µM,6.57µM,/,/,/
CCCc1cc(=O)[nH]c(SCC(=O)N2CCN(S(=O)(=O)c3ccccc3)CC2)n1,.,?,.,.,.
Cc1ccc(OCc2cc(C(=O)N3CCCCCCC3)no2)cc1C,.,1.7µM,.,38,20
COc1ccc(-c2nnc(SCC(=O)Nc3nncs3)o2)cc1,.,.,/,.,.
O=C(CCn1nc(-c2ccccc2)c2ccccc2c1=O)Nc1cccnc1,.,.,.,.,.
CC1=C(/C=C/c2ccccc2)CCN(C)C1,?,?,.,.,32.6
Cc1ccc(N2C(=O)c3ccc(N)cc3C2=O)cc1C,.,.,.,119,31
O=C1CC(c2ccccc2)Oc2cc(O)cc(O)c21 (centres undefined),.,?,.,57,16
COc1ccc(C2=NN(c3ccccc3)C(c3cn(CCC(=O)O)nc3-c3ccccc3)C2)cc1 (centres undefined),.,.,/,.,.
CC(=O)OCC(=O)Nc1c(C)cc(C)cc1C,.,.,/,.,.
COc1ccc(NC(=O)CCS(=O)(=O)c2ccccc2)c(OC)c1,.,.,.,36,15
O=Cc1cccn1-c1cccnc1,.,.,.,.,.
COC(=O)C(Cc1ccccc1)NC(=O)CNS(=O)(=O)c1ccc(Br)cc1 (centres undefined),.,.,/,.,.
Cc1ccc(OCCCCN(C)Cc2ccccc2)c(Br)c1,?,.,.,.,.
COc1ccc(-n2c(O)c(/C=N/NS(=O)(=O)c3cccc([N+](=O)[O-])c3)c3ccccc3c2=O)cc1OC,?,?,.,.,.
CS(=O)(=O)Oc1ccc(Br)cc1/C=C1/N=C(c2ccco2)OC1=O,.,10.4µM,.,.,.
COc1ccc(-n2nc3ccccc3n2)cc1,.,.,.,.,24
NNC(=O)Cn1c(SCc2ccccc2)nc2ccccc21,/,?,.,.,.
COc1ccc(N(CC(O)Cn2cnc3ccccc32)S(=O)(=O)c2ccc(C)cc2)cc1 (centres undefined),?,.,.,.,.
CC(C)n1cc(/C=C/c2cc[n+](C)cc2)c2ccccc21,0.522µM,?,.,.,.
Cc1cc(Cc2cc(C)c(N)cc2C)c(C)cc1N,?,.,.,.,.
Cc1cc(C(=O)N/N=C/c2ccccc2Br)no1,.,.,.,60,36
CCN(CC)CCNC(=O)c1cc(-c2ccc(Br)s2)nc2ccccc12,/,.,.,.,.
SMILES,Pf growth 48h,Pf growth 96h,NS1 function inh,Shiga inhibitor,CHX counter
COc1ccc(NC(=O)c2ccccc2O)c(OC)c1,/,?,.,87.6,51.2
COc1ccc(NC(=O)N2CCCc3ccccc32)cc1OC,.,.,.,.,16.0
O=C(N/N=C/c1nn(-c2ccccc2)cc1-c1ccc(Cl)cc1)c1ccncc1,2.08µM,?,.,.,.
Cc1c(NC(=O)c2cc3ccccc3oc2=O)c(=O)n(-c2ccccc2)n1C,/,.,.,86,42
COc1ccccc1NC(=O)CN1CCN(CC(=O)Nc2ccc(F)cc2)CC1,?,?,.,.,.
CC(=O)NCC(=O)N(c1c(C)n(C)n(-c2ccccc2)c1=O)C1(C(=O)NC2CCCC2)CCCCC1,.,?,.,.,.
Cn1cccc1/C=N/NC(=O)c1cc2ccccc2cc1O,?,.,.,67,21
CCCS(=O)(=O)NCCc1csc(-c2ccc(OC)c(OC)c2)n1,.,.,.,.,.
CCC(=O)c1cn(CC(=O)Nc2ccc(C)cc2C)c2ccccc12,.,?,.,/,.
O=C(O)/C=C/C(=O)Nc1ccc(O)cc1,.,10µM,.,.,.
CN(C)C(=O)Nc1cnc2ccccc2c1,.,.,.,.,.
Cc1cnc(C)c(N2CCC(C(=O)NC(C)c3cccs3)CC2)n1 (centres undefined),.,/,.,.,.
CCc1ccc2c(CN(C)Cc3ccccc3OC)cc(=O)oc2c1,.[0.00184 µM],.,.,.,19
CCOc1cc(C(=O)NC(C)c2ccncc2)cc(OCC)c1OCC (centres undefined),.,/,.,.,.
COc1ccc(C(CC(=O)Nc2ccccn2)N2Cc3ccccc3C2=O)cc1OC (centres undefined),.,.,.,.,.
CC(C)(C)c1ccc(O)c(CN2CCN(c3ccccc3)CC2)c1,2.1µM,.,.,.,.
CCc1cc2cc(C)cc(C)c2nc1SCC(=O)N1CCN(C(=O)c2ccco2)CC1,.,8.3µM,.,.,.
Cc1nnc2sc(-c3cccc(F)c3)nn2c1=O,?,?,.,.,.
C=C(C)CSc1nnc([C@H](CCSC)NC(=O)OC(C)(C)C)o1,/,10µM,.,.,.
Cc1c(C(=S)Nc2ccccc2)cnn1-c1ccccc1,.,.,.,.,35
O=C(Nc1nc2c(F)cc(F)cc2s1)C1CC(=O)N(Cc2ccco2)C1 (centres undefined),.,.,.,.,24
CCC1CSC(Nc2ccc(C(=O)/C=C/c3ccc(Br)cc3)cc2)=N1 (centres undefined),?,?,?,57,49
Cc1cc(Br)cc(C)c1NC(=S)NC(=O)CC(C)C,?,/,.,.,.
CCc1cc(=O)oc2cc(OC(C)C(=O)NCc3ccccn3)ccc12 (centres undefined),.,.,.,.,.
CCc1ccc(/C=C/C(=O)c2ccc(N3CCOCC3)cc2)cc1,.,.,.,+,15.1
N#Cc1ccc(C(=O)Nc2cccc3ncccc23)c(F)c1,.,.,.,.,.
COc1ccc(NC(=O)C(C)N2C(=O)c3ccccc3S2(=O)=O)c(OC)c1 (centres undefined),.,.,/,/,/
CCCCNC(=O)CCC(=O)Nc1ccc2nc(N3CCN(C)CC3)cc(C)c2c1,.,.,/,.,.
